Assay outcomes: PubChem, several laboratories
Sampled rows, rich in hits. Any-hit rate of the full collection: about 2.4%.
PPC-1+TRAIL kill – compounds killing PPC-1 cancer cells with TRAIL present, primary screen, TRAIL potentiator project, ATPLite luminescence, uHTS; PPC-1 cells + TRAIL, ATPLite viability luminescence; cell killing (% activity), % at 4 µM or 5 µM; 220,000 compounds, 0.41% hits; AID 1443, 2008;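 active = cell killing above 50% in the first pass at 4 µM, then a duplicate retest at 5 µM averaging 50% or more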
HSP90 inh – HSP90 inhibitors, primary screen, cell lysate, luminescence; Rabbit reticulocyte lysate, luciferase refolding luminescence, 3 h; inhibition, % at 5.6 µM; 290,000 compounds, 0.91% hits; AID 1789, 2009;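 active = inhibition above the screen-wide mean plus 3 SD, computed separately per campaign, cut at about 16% in these data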;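 note: inhibitors lower the luminescence because luciferase stays unfolded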
HSF1 inh – HSF1 inhibitors in luciferase reporter cells, primary screen, cell-based, NIH3T3, luminescence; NIH3T3-HGL HSE-luciferase, MG132-induced, luminescence 8 h; active compounds read low; activity change, negative = inhibition, % at 7.5 µM (by protocol); 300,000 compounds, 0.77% hits; AID 2098, 2009;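 active = more than half of replicate wells show activity change below -50%, luminescence cut by over half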;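 note: luciferase reports HSF-1 transcriptional activity via heat shock element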
STAT3 blocker – IL-6 driven STAT3 reporter inhibitors, primary screen, U3A cells, luciferase, luminescence, MLSCN library; IL-6 STAT3-luciferase reporter; host cell line lacks STAT1; 190,000 compounds, 0.89% hits; inhibition, % at 5.5 µM; AID 862, 2007;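 active = inhibition above the mean inhibition across all screened compounds plus 3 SD, cut at about 44% in these data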
TRAIL sens C8 – viability loss with TRAIL in NB7+C8 cells, primary screen, TRAIL sensitizer project, cell-based, ATPlite luminescence | inhibition (viability loss, TRAIL sensitization), % at 10 µM | 360,000 compounds, 1% hits | AID 624354, 2012;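 active = compounds causing at least 50% loss of cell viability in the single-dose screen, relative to plate controls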
STAT1 blocker – STAT1 signaling inhibitors, primary screen, cell-based, HTS, luciferase reporter; inhibition, % at 5.5 µM; AID 920, 2007; 200,000 compounds, 0.35% hits; NIH 3T3 STAT1-luciferase reporter, IFN-gamma, luminescence;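 active = inhibition above a set limit, the mean inhibition across all tested compounds plus 3 SD, cut at about 34% in these data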
Numbers stand for hits; i = inactive; nt = no result shown.

SMILES | PPC-1+TRAIL kill | HSP90 inh | HSF1 inh | STAT3 blocker | TRAIL sens C8 | STAT1 blocker
COCCN1C(=O)COc2ccccc2C1C(=O)NCc1ccccc1 (centres undefined) | nt | nt | nt | nt | i | nt
COc1ccc(N2C(N)=NC(N)=NC2(C)C)cc1 | i | i | i | i | 82 | i
CCOC(=O)c1c(N2CCCCC2)c2ccccc2[nH]c1=O | i | i | -58.6 | i | i | i
O=C(NCc1cccnc1)/C(=C\c1ccc(-c2ccc(Cl)c(Cl)c2)o1)S(=O)(=O)c1ccccc1 | i | i | i | i | 93.4 | i
Cc1oc(-c2ccoc2)nc1CN(CC1CCC(=O)N1)C(C)C (centres undefined) | i | i | i | i | i | i
CC(CCc1ccccc1)NC(=O)c1cccc([N+](=O)[O-])c1 (centres undefined) | i | i | -52.5 | i | i | i
COc1ccc(OC)c(N(CC(=O)Nc2ccccc2)S(C)(=O)=O)c1 | i | i | -65 | i | i | i
COc1ccc(C[C@@H]2OC3(C=CC(=O)C=C3)O[C@H]2Cc2ccc(OC)cc2)cc1 | nt | nt | nt | nt | 93 | nt
Nc1c(Cl)ncnc1N/N=C/c1ccc2ccccc2n1 | 62 | i | nt | i | i | i
C#CC(=O)N(c1cccc(OC)c1)C(C(=O)NC1CCCC1)c1cccs1 (centres undefined) | 94 | i | nt | 110 | 96 | 43
O=C(Nc1ccc2nc3ccccc3nc2c1)c1ccccc1 | i | i | i | i | 57 | i
Cc1ccc(NC(=O)c2ccc3c(c2)OCCO3)nc1 | nt | nt | i | nt | 74 | nt
O=C1Nc2ccccc2/C1=C/C(=O)c1cccs1 | i | i | -64.9 | i | i | i
CCCCNC(=O)C1(C)CCCCN1C(=O)c1ccc2c(c1)C(C)(C)CCC2(C)C (centres undefined) | nt | nt | nt | nt | i | nt
O=[N+]([O-])c1cccc(-c2cc3cccc[n+]3cc2-c2cccc([N+](=O)[O-])c2)c1 | i | i | i | i | i | i
Cc1ccc(Cc2cnc(NC(=O)c3cccs3)s2)cc1 | i | i | i | i | i | i
COc1ccccc1C(=O)NCC(=O)N/N=C/c1ccc2c(c1)OCO2 | nt | i | -73.2 | nt | i | nt
Cc1ccc(-n2[nH]c(=O)c3cccnc32)cc1 | i | i | i | i | i | i
N#CC1(NC(=O)Cn2ncc(Cl)c(Cl)c2=O)CCCCC1 | nt | nt | i | nt | 93 | nt
Cc1ccc(NC(=O)[C@@H](C)NC(=O)[C@@H]2Cc3ccccc3CN2)cc1 | nt | i | -55 | nt | i | nt
Cc1cc(N2CCOCC2)nc2ccc(NC(=S)NC(C)C)cc12 | nt | i | i | nt | i | nt
Cc1ccc(C)c2[nH]c(=O)c(CCNC(=O)C(C)(C)C)cc12 | i | i | -85.8 | i | i | i
O=C(Nc1c(-c2ccccc2)[nH][nH]c1=O)c1ccc(Br)cc1 | nt | nt | nt | nt | i | nt
CC(=O)NC(c1ccco1)c1cc(Cl)c2cccnc2c1O (centres undefined) | nt | nt | nt | nt | i | nt
COc1ccc(/C=C/C(=O)c2c(O)ccc3c(C)cc(=O)oc23)cc1 | i | i | i | i | i | i
SMILES | PPC-1+TRAIL kill | HSP90 inh | HSF1 inh | STAT3 blocker | TRAIL sens C8 | STAT1 blocker
CC(C)(C)OC(=O)N1CCC(C(=O)Nc2ccc(C(=O)N3CCCCC3)cc2)CC1 | nt | nt | nt | nt | i | nt
COc1ccc(N(Cc2cc(=O)[nH]c3ccccc23)C(=O)CCl)cc1 | nt | i | i | nt | 96 | nt
Cc1ccc(-c2noc(-c3ccccc3Br)n2)cc1 | i | i | nt | i | 51 | i
Cc1c(C(=O)c2no[n+]([O-])c2C(=O)c2cnn(C)c2C)cnn1C | i | i | -94.3 | i | i | i
O=C(/C=C/c1ccc(Br)o1)NCCCN1CCOCC1 | i | i | -65.8 | i | i | i
CCOC(=O)CNC(=O)CSc1nnc(SCC(=O)NCC(=O)OCC)s1 | i | i | i | i | i | i
CCOC1CCCc2oc(-c3ccc(N(C)C)cc3)c(C(=O)OC)c21 (centres undefined) | nt | nt | nt | nt | i | nt
CCOc1ccc(N2C(=O)/C(=C/c3ccccn3)SC2=S)cc1 | i | i | i | nt | nt | nt
O=C(O)/C=C/c1ccc(Oc2ncccn2)cc1 | nt | i | i | nt | i | nt
Oc1ccc(/C=N/NC(=S)Nc2cccnc2)cc1 | i | i | i | nt | 71.2 | nt
CCOC(=O)[C@]12CCCC=C1N(CCC1=CCCCC1)C(=O)[C@H](CC(=O)NCc1cccs1)C2 | nt | nt | nt | nt | i | nt
CN(CCc1ccccc1)C(=O)c1ccc(NC(=O)Cc2ccc(NC(=O)C3CCN(C(=O)CCc4ccccc4)CC3)cc2)cc1 | nt | nt | nt | nt | i | nt
O=C(NCc1ccccc1Br)c1cccc2c1C(=O)c1ccc(-c3ccc(OC(F)(F)F)cc3)cc1S2(=O)=O | nt | nt | nt | nt | 53.9 | nt
CSc1ccc(CN2CCC2(C)C(=O)NCc2cccs2)cc1 (centres undefined) | nt | nt | nt | nt | i | nt
Cc1ccc(-c2cc(-c3ccccc3)no2)cc1 | nt | nt | i | nt | 55 | nt
Cc1ccc(Cl)c(OCC(=O)Nc2sc(C)c(C)c2C#N)c1 | i | i | i | i | i | i
C#CCSc1nnc(-c2ccc(OC)cc2)o1 | i | i | i | i | 92.3 | i
CC(=O)Oc1ccc(Cn2c(C)c(C(=O)NCCC#N)sc2=O)cc1 | nt | nt | nt | nt | i | nt
O=C(c1cc(-c2ccc(Cl)cc2Cl)on1)N1CCN(C(=O)c2ccco2)CC1 | i | i | i | i | i | i
COC(=O)c1ccccc1NC(=O)c1nc(S(=O)(=O)Cc2ccccc2)ncc1Cl | nt | i | i | nt | 95 | nt
Cc1ccc2nc(-c3ccc(NC(=O)CN(c4ccccc4C)S(C)(=O)=O)cc3)sc2c1 | i | i | i | i | 43 | i
C=CCn1c(C(C)n2c(-c3cnccn3)nc3ccccc32)nc2ccccc21 (centres undefined) | nt | nt | nt | nt | i | nt
NS(=O)(=O)c1ccc(CNc2ncnc3sccc23)cc1 | nt | i | i | nt | i | nt
Cc1ccc(NC(=O)c2ccc(N/N=C/c3cccc(O)c3)c([N+](=O)[O-])c2)cc1 | 53 | i | i | i | i | i
Cc1ccc(NC(=O)c2noc3c2CCC3)cc1C | i | i | i | i | i | i
SMILES | PPC-1+TRAIL kill | HSP90 inh | HSF1 inh | STAT3 blocker | TRAIL sens C8 | STAT1 blocker
Cc1cccc(/C=C/c2nc3ccccc3c(=O)[nH]2)c1 | i | i | i | i | 55 | i
Cc1ccc(N2C(N)=NC(N)=NC2(C)C)c(C)c1 | i | i | i | i | 72 | i
COCCN1C[C@@H](CO)O[C@@H](n2cnc3c(NC(C)C)ncnc32)C1 | nt | nt | nt | nt | i | nt
O=C(c1cccnc1)c1cccnc1 | i | i | i | i | i | i
Cc1nn(Cc2ccc(Cl)cc2Cl)c(C)c1NC(=O)CCl | i | i | i | i | 90 | i
CCOC(=O)C1CCCN(S(=O)(=O)c2ccc(C)cc2)C1 (centres undefined) | i | i | i | i | i | i
COc1ccc(NC(=O)c2ccc3nccnc3c2)cc1 | i | i | i | i | i | i
